Compound activity deposited in PubChem by National Center for Advancing Translational Sciences (NCATS).
ERG Ets-DNA blk = ERG Ets/DNA interaction inhibition; fluorescence polarization, His-ERG Ets domain / labelled DNA; 370,000 compounds, 0.028% hits; Potency, µM (series often up to 76.9 µM), actives largely listed as inhibitors; P11308; AID 624246; active means well fitted inhibition curve with a large enough effect in the polarisation, with a control signal flat; inconclusive means small, poorly fitted or top-dose-only effect, or effect the other way, or a change in a side signal; inactive means no such curve, though single readings can be large or run the other way; the % refers to the polarisation;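 further: polarization taken with two DNA probes labelled with fluorescein and Texas red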
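His-tagged ERG Ets domain (1 uM in the protein solution; 300mM KCl, 50mM Tris-HCl, 1mM EDTA, 1mM DTT, pH 7.5) received compound, then a probe mix of 5 nM fluorescein-DNA and 100nM Texas-615-DNA. Fluorescence polarization was read for both dyes.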
D1 antagonist = antagonists of human D1 dopamine receptor; P21728; 360,000 compounds, 3.2% hits; activity change, negative = inhibition, % at 10 µM; HEK293 TREx D1 cells, calcium flux, dopamine EC80; hits give low values; in the data active means activity change below about -30%
Target sequence (P21728 whole entry, looked up): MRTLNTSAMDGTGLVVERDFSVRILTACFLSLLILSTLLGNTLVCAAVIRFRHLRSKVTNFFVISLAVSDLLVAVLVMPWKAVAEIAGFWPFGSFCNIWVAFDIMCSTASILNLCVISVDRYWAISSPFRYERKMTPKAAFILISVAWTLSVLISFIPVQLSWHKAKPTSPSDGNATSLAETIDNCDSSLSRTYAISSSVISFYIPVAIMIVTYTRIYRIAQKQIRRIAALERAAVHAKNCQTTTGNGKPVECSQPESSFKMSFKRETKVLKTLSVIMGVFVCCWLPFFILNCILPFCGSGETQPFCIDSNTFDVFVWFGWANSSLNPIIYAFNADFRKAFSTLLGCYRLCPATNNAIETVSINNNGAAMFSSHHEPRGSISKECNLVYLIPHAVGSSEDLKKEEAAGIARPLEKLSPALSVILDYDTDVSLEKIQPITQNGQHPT
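Calcium flux readout: force-coupled, inducible Hek293 Trex D1 line, cells induced overnight at 30 C with tetracycline, dye-loaded 30–90 min at RT. Antagonism scored against EC80 dopamine challenge given 180 s after compound.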
D1 ag = agonists of human D1 dopamine receptor; P21728; HEK293 T-REx D1 cells, calcium flux, agonist mode; activation, % at 2 µM; 360,000 compounds, 1% hits; in the data active means activation above about 30%
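Agonism was scored from calcium flux recorded over 180 s (1 read/s) after pintool compound addition, following a 10-cycle baseline. Cells were inducible force-coupled HEK293 TREx D1, plated overnight at 30 C and loaded with no-wash calcium dye.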
D1 PAM = potentiators of human D1 dopamine receptor; P21728; HEK293 TREx D1 cells, calcium flux, dopamine EC20 potentiation; potentiation, % at 10 µM; 360,000 compounds, 0.036% hits; AID 504651; in the data active means potentiation above about 30%
D3 ag = agonists of human D3 dopamine receptor. P35462. D3R DiscoveRx beta-arrestin cells, luminescence, 90 min. max activation, %. 410,000 compounds, 0.58% hits. AID 652048; in the data active means max activation above about 30%
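Agonist mode: compounds and dopamine controls were applied to plated cells for 90 min at 37 degrees C after an overnight attachment at 1500 cells/well. Luminescent read-out followed 30 - 60 minutes at room temperature with DiscoveRx detection reagent.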
DRD3 antagonist = antagonists of human D3 dopamine receptor | P35462 | D3R cells, DiscoveRx beta-arrestin luminescence, antagonist mode; hits give low values | max response, negative = inhibition, % | 360,000 compounds, 2.5% hits | AID 652054; in the data active means max response below about -50%; inconclusive means no clear call, values can overlap the other calls
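Cells plated overnight at 1500 cells/well, then exposed to library compounds with dopamine controls for 90 minutes at 37 degrees C. DiscoveRx reagent added for 30–60 minutes at room temperature; luminescence read, quantitative HTS format.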
Hits are given with their value; – = inactive; ? = inconclusive; · = not tested or not shown. Only some compounds are listed: those with a hit (about 6.1% of all), similar ones and a draw of the others.

SMILES	ERG Ets-DNA blk	D1 antagonist	D1 ag	D1 PAM	D3 ag	DRD3 antagonist
Cc1ccc(C(=O)NCCCNC(=O)COc2ccc(Cl)cc2)cn1	–	–	–	–	–	–
CC1CCN(CCC(=O)Nc2ccc(Cl)cc2)CC1	–	–	–	–	–	-64.4
Cc1c(N2C(=O)CS/C2=N\N=C\c2ccccc2O)c(=O)n(-c2ccccc2)n1C	–	–	–	–	39	–
N=C1/C(=C\c2ccc(-c3ccc(C(=O)O)cc3)o2)C(=O)N=C2SC=C(c3ccccc3)N12	–	–	37.7	–	–	–
Cc1c(Cl)c([N+](=O)[O-])nn1CCCC(=O)Nc1cccnc1	–	–	–	–	–	–
COc1ccc(Cl)c(Cn2c(NCC(C)O)nc3c2c(=O)n(C)c(=O)n3C)c1 (stereo unspecified)	–	–	–	–	–	–
Cc1nn(Cc2noc(C(=O)NC(C)c3ccccc3)n2)c(C)c1Br (stereo unspecified)	–	–	–	–	–	·
COc1ccc(S(=O)(=O)NCCc2cn3ccsc3n2)cc1OC	–	–	–	–	–	·
CCS(=O)(=O)N1CCC(C(=O)NCCCN2CCCCCC2)CC1	·	–	–	–	–	–
CC(C)(C)NC(=O)CSC(=Nc1cccc(F)c1)NC#N	–	-39.7	–	–	–	–
CC(=O)Nc1ccc(-c2ccnc3c2CC(C)(C(=O)NCCc2ccccc2)O3)cc1 (stereo unspecified)	·	·	·	·	–	-114.9
COc1ccccc1N=Nc1c(O)[nH]c2ccc(Br)cc12	–	-60	–	–	–	–
CN1CCc2c(c3c(n2C)CCN(C)[C@@H]3c2cccnc2)[C@H]1c1cccnc1	–	–	–	–	–	–
COc1cc(O)c2c(c1)COC2=O	–	–	–	–	–	–
COc1cccc2cc(C(=O)NCc3ccc(C)cc3)c(=O)oc12	–	–	–	–	–	–
Cc1ccc(CN2CCN(/N=C/c3cc(Br)cc(Br)c3O)CC2)cc1	–	–	–	–	–	–
CCn1c(CSc2nnc(-c3ccncc3)n2CCOC)nc2cc(C(=O)O)ccc21	5µM	–	–	–	–	–
CSc1ccc(NC(=O)NCCN2CCc3ccccc3C2)cc1	–	–	–	–	–	-61
CCCN1CNC(=S)N(Cc2ccccc2)C1	–	–	–	–	–	–
Cc1ccc(NC(=S)N(CCCN2CCC(C)CC2)Cc2ccco2)cc1C	–	–	–	–	–	-52
COc1ccc(N/N=C(\C#N)C(N)=O)cc1	–	–	–	–	–	–
CC(C)(C)OC(=O)N(CCc1ccccc1)Cc1ccccc1OCc1cccc(NC(=O)C2CCCC2)c1	–	·	·	·	–	-50
CCC1=C(OC(=O)N(CC)CC)N2C(=O)OC(=NCc3ccccc3)[C@]2(C)[C@H]2C1=CC[C@H]1C(=O)N(CC)C(=O)[C@H]12	–	-35	–	–	–	–
CCC(C)c1ccc(NC(=O)COC(=O)CCNC(=O)c2ccco2)cc1 (stereo unspecified)	–	–	–	–	–	–
CCC(C(=O)NC1CCCC1)N(C(=O)Cn1nnc(-c2ccc(C)o2)n1)c1cccc(OC)c1 (stereo unspecified)	–	–	–	–	36.0	–
SMILES	ERG Ets-DNA blk	D1 antagonist	D1 ag	D1 PAM	D3 ag	DRD3 antagonist
COc1c(Cl)cc(Cl)cc1/C=C(\C#N)c1nc2ccccc2[nH]1	–	-61	–	–	–	·
Cc1ccc(C(=O)c2cn(Cc3ccccc3)c3ccccc3c2=O)cc1	–	–	–	–	–	·
Cc1ccc(S(=O)(=O)NCC(=O)N/N=C/c2ccc(Cl)cc2Cl)cc1	–	–	–	–	–	–
CN1CC(=O)N(C)c2nc(Br)n(C)c2C1=O	·	–	–	–	–	–
CCNc1nc2[nH]c(=O)c3c(c2s1)OC(N)=C(C#N)C3c1ccc(C)cc1 (stereo unspecified)	–	–	–	–	–	–
CN1CCC(Oc2ccccc2Sc2ccc(C(F)(F)F)cc2)CC1	–	-58	52	–	–	–
CCc1cc(=O)oc2cc(OCC(=O)NCCCn3ccnc3)ccc12	–	-37	–	–	–	–
